From PubChem
Compounds with a hit are over-represented: about 18% of the library has one in this group of screens.
DT40 TDP1 CPT: growth inhibition of DT40 Tdp1-/-;hTDP1 cells with camptothecin (screen for TDP1 inhibitors); chicken DT40 Tdp1-/-;hTDP1 cells + 20 nM CPT, ATP luminescence, 48 h; Potency, µM (top dose mostly 46.2 µM), most hits filed as inhibitors; 12% of 420,000 active; also: nearly all actives have a fitted effect of over 55% in size
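Chicken DT40 Tdp1-/- cells complemented with human TDP1, 400 cells/well, exposed to compounds plus 20 nM camptothecin for at least 48 h at 37 C; viability read as ATP content by CellTiter-Glo luminescence.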
Six1-Eya2 blk: blocks human Six1 binding to Eya2; activity change, % (test concentration not listed); AID 651725; AlphaScreen GST-Six1/His-Eya2 binding, biochemical; active compounds read low; 0.56% of 360,000 active; in the data active = activity change below about -65%; inconclusive = mostly about -30% to -63%
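Homogeneous AlphaScreen proximity assay pairing GST-Six1 with His-tagged Eya2 (added as 5X mix: 250 nM and 500 nM) in 50 mM Tris pH 8.0, 300 mM NaCl, 1 mM TCEP. Glutathione donor and nickel acceptor beads; 1 h, 37 °C, dark.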
TDP1 inh: blocks human tyrosyl-DNA phosphodiesterase 1. 0.28% of 350,000 active. AID 485290. recombinant TDP1, AlphaScreen DNA substrate cleavage. Potency, µM (series often up to 130 µM), usual class: inhibitors. Q9NUW8; also: nearly all actives have a fitted effect of over 40% in size
Target sequence (Q9NUW8 whole entry, looked up): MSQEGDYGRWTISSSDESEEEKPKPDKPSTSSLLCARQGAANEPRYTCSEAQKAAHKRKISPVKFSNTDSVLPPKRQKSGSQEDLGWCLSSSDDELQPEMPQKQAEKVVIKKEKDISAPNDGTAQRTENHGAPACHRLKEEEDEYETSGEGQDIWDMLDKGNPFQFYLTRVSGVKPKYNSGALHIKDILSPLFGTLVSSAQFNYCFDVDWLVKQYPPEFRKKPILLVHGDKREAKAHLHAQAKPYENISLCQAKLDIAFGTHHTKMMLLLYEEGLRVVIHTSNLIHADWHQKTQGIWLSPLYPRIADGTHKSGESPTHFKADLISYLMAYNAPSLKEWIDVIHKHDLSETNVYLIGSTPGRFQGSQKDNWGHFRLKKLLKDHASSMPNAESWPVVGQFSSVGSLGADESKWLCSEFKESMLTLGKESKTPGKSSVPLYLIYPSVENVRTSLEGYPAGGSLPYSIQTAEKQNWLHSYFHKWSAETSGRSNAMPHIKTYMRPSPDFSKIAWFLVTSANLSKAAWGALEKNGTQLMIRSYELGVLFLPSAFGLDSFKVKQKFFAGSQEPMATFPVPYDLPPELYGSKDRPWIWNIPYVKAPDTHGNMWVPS
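Here, a 5' biotin and 3' phosphotyrosine-FITC DNA oligonucleotide reports Tdp1 activity: intact substrate bridges AlphaScreen beads, while cleavage leaves a 3' phosphate and drops signal. All incubations at room temperature.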
CtBP-E1A inh: blocks the CtBP interaction with E1A; activity change, % (concentration not given with the values); 0.49% of 340,000 active; AlphaScreen GST-E1A/His-CtBP binding, 1536-well; active compounds read low; in the data active = activity change below about -65%; inconclusive = mostly about -30% to -63%
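GST-E1A and His-tagged CtBP (125 nM each as 5X stock) were preincubated with pin-transferred compound for 2 h at 37 °C in the dark, then glutathione donor and nickel acceptor beads were added for 1 h before AlphaScreen reading.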
TDP1 cell noCPT: qHTS for Inhibitors of human tyrosyl-DNA phosphodiesterase 1 (TDP1): qHTS in cells in absence of CPT | Potency, µM (series often up to 46.2 µM), usual class: inhibitors | 15% of 420,000 active | AID 686978, 2013 | DT40 Tdp1-/- hTDP1 cells, no CPT, ATP luminescence, 48 h; also: nearly all actives have a fitted effect of over 55% in size
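Luminescent ATP content (CellTiter-Glo) served as the growth readout. Knockout chicken DT40 cells expressing human TDP1 were exposed to compounds without camptothecin for a minimum 48 hr at 37 °C.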
IL-1B inflam inh: inflammasome signaling inhibition, IL-1 beta readout | activity change, % at 57.5 µM | 4.7% of 360,000 active | THP-1 LPS/ATP IL-1B secretion, AlphaLISA, 16 h; active compounds read low; in the data active = activity change below about -50%; inconclusive = mostly about -30% to -49%
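THP-1 cells pretreated 1 hr with compounds (up to 57.5 uM final), then stimulated with LPS (250 ng/mL final) plus ATP (1.25 mM final); secreted IL-1B measured by AlphaLISA after 16 hr, decreased signal indicating inhibition.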
Numbers stand for hits; - = inactive; ? = inconclusive; . = no result shown; [ ] = remark or other dose. Unless noted, calls follow the shape of the dose curve; as a rule, active = well fitted curve in the direction sought with a large enough effect; inconclusive = small, poorly fitted or top-dose-only effect, or another doubt; inactive = no such curve, though single readings can be large; an effect the other way counts as inactive or inconclusive.

SMILES	DT40 TDP1 CPT	Six1-Eya2 blk	TDP1 inh	CtBP-E1A inh	TDP1 cell noCPT	IL-1B inflam inh
Cc1cccc(NC(=S)N2CCC(N(C)CC3CCCO3)CC2)c1C (stereo not drawn)	-	-	-	-	-	-
CCN(CC(=O)Nc1ccccc1C(F)(F)F)C(=O)c1ccc(=O)n(Cc2ccccc2)n1	-	-	.	-	-	-
Cc1nc2cc(NC(=O)c3ccc([N+](=O)[O-])s3)ccc2s1	2.91µM	-	.	-	5.17µM	-
COc1ccccc1/C=N/NC(=O)c1ccccc1Cl	-	-	-	-	-	-67
CCN(c1ccccc1)c1nnc(NC(=O)Nc2ccc(Br)c(C)c2)s1	3.3µM	.	-	.	4.1µM	.
Cc1cc2cc(CNC(=O)c3ccc(C)c([N+](=O)[O-])c3)ccc2[nH]1	21µM	-	-	-	10µM	-
CCCN(CCC)S(=O)(=O)c1ccc(Cl)c(OC)c1	?	-	-	-	13µM	-
COc1ccc(C2/C=C\CN(C(=O)c3ccccc3)CC(=O)N2Cc2cccc(F)c2)cc1 (stereo not drawn)	?	-	-	-	-	-
CCOc1ccc(CN(C)Cc2cc(=O)oc3c(C)c(C)ccc23)cc1OC	10.3µM	-	.	-	8.2µM	-
CN(C)CCNC(=S)Nc1ccccc1C(C)(C)C	-	-	-	-	-	-
C=CCn1c(SCC(=O)N(CCOC)c2c(N)n(CC(C)C)c(=O)[nH]c2=O)nc2ccccc21	-	-	-	-	-	-
Cc1nn(-c2ccccc2)c(Cl)c1/C=N/Nc1ccc(S(=O)(=O)Nc2ccccc2C(=O)O)cc1[N+](=O)[O-]	?	-	-	?	-	-
O=C(CSCc1ccc([N+](=O)[O-])cc1)Nc1ccc(S(=O)(=O)N2CCCCCC2)cc1	?	-	-	-	?	-
O=C(N/N=C/c1cc(Br)c(O)c(Br)c1)c1cc2c(ccc3ccccc32)o1	13µM	?	-	-	?	-
Cc1ccc(C2=NN(C(=O)CCC(=O)O)C(c3cccc([N+](=O)[O-])c3)C2)cc1 (stereo not drawn)	-	-	.	-	-	-
CCNS(=O)(=O)c1ccc(CCC(=O)Nc2ccc3c(c2)OCO3)cc1	-	-	-	-	-	-
C=CCOC(=O)C1=C(C)OC(N)=C(C#N)C1c1ccc2c(c1)OCO2 (stereo not drawn)	25.9µM	-	-	-	16.4µM	-
Cc1occc1C(=O)N(C)Cc1nc(-c2ccccc2)no1	?	-	-	-	?	-
C=CC[C@H](CC(=O)OC(C)(C)C)C(=O)OC[C@@H]1CCCN1C(=O)[C@H](CC=C)CC(=O)N[C@H](CO)Cc1ccccc1	26µM	-	-	-	?	-
COc1ccc2[nH]c(=O)cc(C(=O)O)c2c1	-	-	22µM	-	-	-
COc1ccc(-c2nc3ccc(C)cn3c2Nc2ccc3c(c2)OCO3)cc1	-	.	-	.	-	.
COc1cccc(NC(=O)CSc2nc3c(sc4ccccc43)c(=O)n2CCCN2CCCC2)c1	?	-	-	.	10µM	?
CCC/C=C/c1ccc(CN2C(C(C)C)C(=O)N(Cc3cn(CCOCOC)nn3)CCS2(=O)=O)cc1 (stereo not drawn)	?	-	.	-	?	-
COC(=O)c1ccc(CN2CCC(n3nccc3NC(=O)C3CC3)CC2)cc1	-	-	-	-	-	-
NC(=O)c1ccsc1NC(=O)c1nc(-c2ccccc2)n(-c2ccccc2)n1	?	-	-	-	?	-51.7
SMILES	DT40 TDP1 CPT	Six1-Eya2 blk	TDP1 inh	CtBP-E1A inh	TDP1 cell noCPT	IL-1B inflam inh
CC1COc2ccccc2C1=O (stereo not drawn)	.	.	-	.	.	.
Cn1c(SCc2ccccc2)nc(N)c(N=O)c1=O	?	-	.	.	14.6µM	?
O=C(C[C@H]1C(=O)N(CCc2ccccc2)C[C@@H]1Cc1ccccc1)Nc1ccccc1	16µM	-	.	-	16µM	-
COc1cccc(C2C(C(=O)/C=C/c3ccco3)=C(O)C(=O)N2CCN2CCOCC2)c1 (stereo not drawn)	-	-	-	-	-	-
COc1cccc(OCCn2cccc2/C=C2/C(=N)N3OC(C)=CC3=NC2=O)c1	-	-	-	-	-	-
CCOC(=O)N1CCC(NC(=O)c2ccc3c(c2)N(Cc2ccc(Cl)cc2)C(=O)c2ccccc2S3(=O)=O)CC1	?	.	-	.	23.1µM	.
CC(C)c1ccccc1OCCNC(=O)c1cccnc1	18.4µM	-	-	-	20.6µM	-
CSc1ccccc1OCc1cc(C(=O)N(C)Cc2c(C)n[nH]c2C)no1	-	-	-	-	?	-
COc1ccc(N2CCN(Cc3nc4c(c(=O)[nH]c(=O)n4C)n3CC(C)=O)CC2)cc1	-	-	-	-	-	-
COc1cc(/C=N\NC(=O)c2ccc(C)nc2)ccc1OC(=O)c1ccco1	-	-	-	-	-	-
COc1ccc(OC)c(NC(=O)c2ccc3c(c2)c(C)c(C)n3Cc2ccc(F)cc2)c1	?	.	-	.	20.6µM	.
CN(C(=O)CSC1=NCCS1)c1ccccc1	-	-	-	-	-	-
Cc1sc2ncnc(N/N=C/c3ccccc3O)c2c1C	3.7µM	-86	-	-88	3.3µM	-
Cc1ccc(CNC(=O)c2c(O)nc3cc(C)ccn3c2=O)cc1	-	.	-	.	-	.
CNC(=S)N(Cc1ccc2c(c1)OCO2)C1CC(=O)N(c2ccc(F)cc2)C1=O (stereo not drawn)	?	-	-	-	21µM	-
CCOC(=O)CSc1nc2sc3c(c2c(=O)n1-c1ccc(C)cc1)CCN(C)C3	?	-	.	?	-	-
Cc1ccc(S(=O)(=O)N2CCN(C)CC2)c(C)c1N(C)S(=O)(=O)c1ccc(Cl)cc1	?	-	-	-	23µM	-
CC(Nc1cccc([N+](=O)[O-])c1)C(=O)Nc1ccc(S(=O)(=O)N2CCCC2)cc1 (stereo not drawn)	14.6µM	-	-	-	14.6µM	?
COCCNC(=S)N1CCN(c2cccc(C)c2C)CC1	-	-	-	-	-	-
Cc1ccc(Cl)cc1N1CCN(C(=O)C2CCN(Cc3nc(-c4cccc(Cl)c4)oc3C)CC2)CC1	?	.	-	.	15µM	.
O=C(Nc1cc(S(=O)(=O)N2CCOCC2)ccc1N1CCCC1)c1cc(=O)[nH]c2ccccc12	-	-	-	.	-	-
COc1ccc(Nc2nnc(SC(C(=O)Nc3cc(C)ccc3C)c3ccccc3)s2)cc1 (stereo not drawn)	?	-	-	-	21µM	-
NS(=O)(=O)c1ccc(NS(=O)(=O)c2ccc(NC(=O)c3ccc(-c4ccccc4)cc3)cc2)cc1	-	-	-	-	-	-
CCOC(=O)C1CCN(C(=O)C(C)N(c2ccc(Oc3ccccc3)cc2)S(C)(=O)=O)CC1 (stereo not drawn)	11.6µM	-	-	.	9.2µM	-
COc1ccc(N(C(C)C(=O)N2CCCC2)S(C)(=O)=O)cc1 (stereo not drawn)	-	-	.	.	-	-
